About 83,000 compounds went through this panel and 20% of them were active in at least one assay; those are over-represented in the sample as a whole.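 Each cell line was grown in a 96-well plate and treated with one concentration of compound for 48 hours. Values below 10 were considered active.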 Values without a mark were called inactive. Calls of active or inactive are those of the source.
Experiments:
Assay in all cases: NCI-60 one-dose screen, 48 h (100 = growth as untreated, 0 = no growth, -100 = all killed)
Details in all cases: 10 µM unless noted
RPMI-8226 leukemia = test system: RPMI-8226 leukemia
OVCAR-8 ovarian = test system: OVCAR-8 ovarian
OVCAR-5 ovarian = test system: OVCAR-5 ovarian
SK-OV-3 ovarian = test system: SK-OV-3 ovarian
IGROV1 ovarian = test system: IGROV1 ovarian
OVCAR-3 ovarian = test system: OVCAR-3 ovarian
HS 578T breast = test system: HS 578T breast
NCI/ADR-RES ovarian = test system: NCI/ADR-RES ovarian
T-47D breast = test system: T-47D breast
BT-549 breast = test system: BT-549 breast
MDA-MB-435 melanoma = test system: MDA-MB-435 melanoma
SW-620 colon = test system: SW-620 colon
MCF7 breast = test system: MCF7 breast
HCT-116 colon = test system: HCT-116 colon
HCC-2998 colon = test system: HCC-2998 colon
KM12 colon = test system: KM12 colon

| Structure (SMILES) | growth (RPMI-8226 leukemia) | growth (OVCAR-8 ovarian) | growth (OVCAR-5 ovarian) | growth (SK-OV-3 ovarian) | growth (IGROV1 ovarian) | growth (OVCAR-3 ovarian) | growth (HS 578T breast) | growth (NCI/ADR-RES ovarian) | growth (T-47D breast) | growth (BT-549 breast) | growth (MDA-MB-435 melanoma) | growth (SW-620 colon) | growth (MCF7 breast) | growth (HCT-116 colon) | growth (HCC-2998 colon) | growth (KM12 colon) |
| --- | --- | --- | --- | --- | --- | --- | --- | --- | --- | --- | --- | --- | --- | --- | --- | --- |
| CCCn1c(N)c(C(N)=O)sc1=S | 94.5% | 106% | 90.8% | 103% | 100% | 103% | 95.7% | 104% | 94.8% | 118% | 109% | 101% | 106% | 101% | 110% | 97.4% |
| CCOC(=O)c1c(-c2ccc(O)cc2)c(C#N)c2c(C#N)c(N)nn2c1N | 38.7% | 70.8% | 89.3% | 75.5% | 52.3% | 66.3% | 70.2% | 95.9% | 28.2% | – | 1.63% (active) | 42.6% | 31.5% | 67.6% | 80.9% | 47.5% |
| N#Cc1nc(-c2ccccc2)oc1S(=O)(=O)NCC(c1ccc(Cl)cc1)N1CCCCC1 (configuration not stated) | 3.47% (active) | 71.3% | 102% | 113% | 44.2% | 61.9% | 102% | 91.1% | 65.1% | 77.6% | 64.3% | 26.5% | 35% | 27.3% | 107% | 80.6% |
| NS(=O)(=O)c1ccc(-n2ncc(NC(=O)Nc3ccc(S(=O)(=O)Nc4nccs4)cc3)c2-c2ccccc2)cc1 | 103% | 102% | 99% | 99.5% | 105% | 111% | 102% | 105% | 94.2% | 103% | 98.1% | 98.5% | 92% | 93% | 107% | 108% |
| COc1ccc2nc(-c3ccc(Cl)cc3)cc(C(=O)N3N=C(c4ccc(N)cc4)CC3c3ccccc3)c2c1 (configuration not stated) | 29% | 54% | 80.9% | 46.1% | 53.9% | 9.64% (active) | 48.4% | 15.2% | 38.8% | – | 4.25% (active) | 36% | 11.9% | 34.8% | 70.3% | 18.7% |
| COc1ccc(-c2nc(C#N)c(NCC(c3ccc(Cl)cc3)N3CCCCC3)o2)cc1 (configuration not stated) | 85.6% | 101% | 96% | 109% | 85.8% | 95.1% | 97.3% | 87.1% | 94.8% | 106% | 77.1% | 97.5% | 80.6% | 80.5% | 107% | 84.9% |
| Cc1nccc2c3ccc(OCc4cn(-c5ccc(Br)cc5)nn4)cc3n(CC(C)C)c12 | -16.2% (active) | 40.7% | 68.2% | 43.4% | 67.4% | 57.8% | 59.4% | 32.1% | 36.9% | 54.4% | 61.3% | 48% | 31.2% | 23% | 70.3% | 44.8% |
| O=C(Nc1cc(Br)ccn1)c1cc2cc(Nc3nc(-c4ccccc4)nc4ccccc34)ccc2oc1=O | 108% | 103% | 115% | 103% | 115% | 113% | 107% | 113% | 98.3% | 103% | 116% | 104% | 91.1% | 98.5% | 92.7% | 102% |
| O=C(Nc1cc(Nc2ncccc2-c2ncnc3nc[nH]c23)ccc1F)c1cc(C(F)(F)F)cc(C(F)(F)F)c1 | -13% (active) | -9.42% (active) | -41% (active) | -18% (active) | 2.77% (active) | -1.23% (active) | -19.1% (active) | -20.8% (active) | 11.1% | -25.2% (active) | 6.76% (active) | 13.1% | -2.67% (active) | -43% (active) | -83.4% (active) | -55.9% (active) |
